Measurements taken from PubChem BioAssay AID1159580 (chemical genetic matrix, 2015).
The whole screen tested about 5,500 compounds, of which about 2,000 (36%) were called active. About 18% were inconclusive and are not listed. No stated cut-off is given here; in the data, active means normalized growth mostly below about 0.91 (no sharp cut-off); inconclusive means no clear call, values can overlap the other calls; inactive means mostly above about 0.92. The list shows a part of the results.

Assay: chemical genetic growth profiling, strain panel (AID 1159580);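 further: tested at 20 µM; growth read once vehicle control cultures reached saturation at 30 °C; 1 = growth at the plate median or of vehicle wells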
Conditions: S. cerevisiae deletion strains, growth OD

Measured: normalized growth

O=C(O)c1c2ccccc2cc2ccccc12
active: locus YDR195W, strain ref2 1.26 [resistant]
inactive: locus YAL013W, strain DEP1, stronger effect = lower value 1.02 | locus YAL021C, strain ccr4, stronger effect = lower value 0.973 | locus YAL026C, strain drs2, stronger effect = lower value 1.02 | locus YAL030W, strain snc1, stronger effect = lower value 0.99 | locus YBL061C, strain skt5, stronger effect = lower value 1 | locus YBR009C, strain hhf1, stronger effect = lower value 0.989 | locus YBR021W, strain FUR4, stronger effect = lower value 0.967 | locus YBR023C, strain chs3, stronger effect = lower value 1.01 | locus YBR171W, strain sec66, stronger effect = lower value 0.994 | locus YBR229C, strain ROT2, stronger effect = lower value 1.02 | locus YBR231C, strain swc5, stronger effect = lower value 1.01 | locus YBR279W, strain paf1, stronger effect = lower value 0.959 | locus YCL011C, strain gbp2, stronger effect = lower value 0.998 | locus YCL016C, strain dcc1, stronger effect = lower value 1.01 | locus YCL029C, strain bik1, stronger effect = lower value 0.992 | locus YCL061C, strain MRC1, stronger effect = lower value 1 | locus YCL069W, strain vba3, stronger effect = lower value 1.01 | locus YCR088W, strain abp1, stronger effect = lower value 0.996 | locus YDL005C, strain med2, stronger effect = lower value 0.99 | locus YDL035C, strain GPR1, stronger effect = lower value 1 | locus YDL040C, strain nat1, stronger effect = lower value 0.991 | locus YDL074C, strain BRE1, stronger effect = lower value 1.03 | locus YDL101C, strain DUN1, stronger effect = lower value 1.02 | locus YDL134C, strain PPH21, stronger effect = lower value 1.01 | locus YDL185W, strain tfp1, stronger effect = lower value 0.953 | locus YDL192W, strain arf1, stronger effect = lower value 0.98 | locus YDR001C, strain nth1, stronger effect = lower value 0.991 | locus YDR069C, strain doa4, stronger effect = lower value 0.991 | locus YDR101C, strain arx1, stronger effect = lower value 0.983 | locus YDR137W, strain rgp1, stronger effect = lower value 0.965 | locus YDR150W, strain NUM1, stronger effect = lower value 1.02 | locus YDR159W, strain sac3, stronger effect = lower value 1.03 | locus YDR162C, strain NBP2, stronger effect = lower value 1.03 | locus YDR297W, strain sur2, stronger effect = lower value 0.99 | locus YDR318W, strain mcm21, stronger effect = lower value 0.976 | locus YDR334W, strain swr1, stronger effect = lower value 1 | locus YDR335W, strain msn5, stronger effect = lower value 1 | locus YDR388W, stronger effect = lower value 0.98 | locus YDR392W, strain spt3, stronger effect = lower value 0.906 | locus YDR502C, strain sam2, stronger effect = lower value 0.986 | locus YEL003W, strain gim4, stronger effect = lower value 0.994 | locus YEL037C, strain rad23, stronger effect = lower value 1.01 | locus YEL061C, strain CIN8 (second series), stronger effect = lower value 0.993 | locus YEL061C, strain CIN8, stronger effect = lower value 1.01 | locus YER015W, strain faa2, stronger effect = lower value 1.01 | locus YER016W, strain bim1, stronger effect = lower value 1.01 | locus YER110C, stronger effect = lower value 0.964 | locus YER111C, strain swi4, stronger effect = lower value 0.997 | locus YER155C, strain BEM2 (second series), stronger effect = lower value 1.01 | locus YER155C, strain BEM2, stronger effect = lower value 1.01 | locus YER167W, strain BCK2, stronger effect = lower value 1.02 | locus YFR010W, strain ubp6, stronger effect = lower value 1.01 | locus YGL078C, strain dbp3, stronger effect = lower value 0.969 | locus YGL086W, strain mad1, stronger effect = lower value 0.984 | locus YGL167C, strain pmr1, stronger effect = lower value 1 | locus YGL173C, strain kem1, stronger effect = lower value 0.996 | locus YGL227W, strain vid30, stronger effect = lower value 1 | locus YGL240W, strain doc1, stronger effect = lower value 0.964 | locus YGL248W, strain PDE1, stronger effect = lower value 1.02 | locus YGL253W, strain hxk2, stronger effect = lower value 1.01 | locus YGR078C, strain PAC10, stronger effect = lower value 1.01 | locus YGR135W, strain pre9, stronger effect = lower value 0.971 | locus YGR229C, strain SMI1, stronger effect = lower value 1.02 | locus YGR252W, strain gcn5, stronger effect = lower value 0.955 | locus YHR013C, strain ard1, stronger effect = lower value 0.926 | locus YHR027C, strain rpn1, stronger effect = lower value 1.01 | locus YHR030C, strain SLT2, stronger effect = lower value 1.01 | locus YHR079C, strain IRE1 (second series), stronger effect = lower value 0.989 | locus YHR094C, strain hxt1, stronger effect = lower value 0.987 | locus YHR129C, strain ARP1, stronger effect = lower value 1.02 | locus YHR142W, strain chs7, stronger effect = lower value 0.987 | locus YHR200W, strain rpn10, stronger effect = lower value 0.977 | locus YIL066C, strain RNR3, stronger effect = lower value 0.981 | locus YIL073C, strain SPO22, stronger effect = lower value 0.924 | locus YIL125W, strain kgd1, stronger effect = lower value 0.959 | locus YIR030C, strain dcg1, stronger effect = lower value 0.987 | locus YJL092W, strain hpr5, stronger effect = lower value 1.01 | locus YJL095W, strain BCK1 (second series), stronger effect = lower value 0.988 | locus YJL095W, strain BCK1, stronger effect = lower value 1 | locus YJL115W, strain asf1, stronger effect = lower value 0.997 | locus YJL129C, strain trk1, stronger effect = lower value 1 | locus YJL134W, strain LCB3, stronger effect = lower value 1.01 | locus YJL154C, strain vps35, stronger effect = lower value 0.988 | locus YJL164C, strain tpk1, stronger effect = lower value 0.969 | locus YJL166W, strain qcr8, stronger effect = lower value 0.973 | locus YJL168C, strain set2, stronger effect = lower value 0.971 | locus YJL187C, strain SWE1 (second series), stronger effect = lower value 1.01 | locus YJL187C, strain SWE1, stronger effect = lower value 0.985
